nsP2pro inh: blocks chikungunya virus nsP2 protease peptide cleavage | FRET peptide cleavage, nsP2pro, fluorescence 1 h | 31,000 compounds, 1.1% hits | Q8JUX6 | Potency, µM (doses to about 24.9 µM), inactives show at the top dose activity change, negative = inhibition, actives largely listed as inhibitors; note: nearly all actives have a fitted effect of over 60% in size
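Purified recombinant nsP2pro (150 nM final) in 10 mM Tris-HCl pH 8.0 with 0.01% Tween 20 was preincubated 15 min at room temperature with compound (7 concentrations, up to 25 uM). FRET peptide 2 substrate (2.5 uM final) was then added; fluorescence was read after 1 h.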
nsP2 cell sec: cell-based CHIKV nsP2 protease inhibition, secondary. shares compounds with nsP2pro inh. cell-based CHIKV nsP2 protease reporter assay. Potency, µM (titrated, usually from 51.1 µM), for inactives: at the highest dose activity change, negative = inhibition, actives largely listed as inhibitors. 450 compounds, 10% hits. AID 1964100; note: nearly all actives have a fitted effect of over 70% in size
CHIKV NSP2 FL: selectivity test for CHIKV nsP2 protease inhibitors: full-length NSP2. AID 1964101. 410 compounds, 39% hits. Full-length CHIKV NSP2 protease enzymatic counterscreen. Potency, µM (highest dose often 50.7 µM), for inactives: at the highest dose activity change, negative = inhibition, most hits filed as inhibitors. shares compounds with nsP2pro inh; note: nearly all actives have a fitted effect of over 65% in size
Furin counterscr: human furin inhibition, counterscreen for nsP2pro inhibitors; Recombinant human furin enzymatic counterscreen, fluorogenic substrate; 410 compounds, 6% hits; Potency, µM (series often up to 50.6 µM), without a hit: at the highest dose activity change, negative = inhibition, actives largely listed as inhibitors; shares compounds with nsP2pro inh
nsP2 NS23 pep: nsP2pro inhibition on native NS2/3 peptide substrate | shares compounds with nsP2pro inh | Purified CHIKV nsP2 protease, endogenous NS2/3 peptide cleavage | Potency, µM (highest dose often 51 µM), for the others: at the highest dose activity change, negative = inhibition, hits mostly inhibitors | 410 compounds, 34% hits; note: nearly all actives have a fitted effect of over 55% in size
Papain cs: inhibits papain in a CHIKV nsP2 protease selectivity counterscreen. Potency, µM (series often up to 51 µM), without a hit: at the top dose activity change, negative = inhibition, actives largely listed as inhibitors. purified papain protease activity, enzymatic inhibition. shares compounds with nsP2pro inh. 410 compounds, 5% hits. AID 1964104
nsP2pro conf qHTS: CHIKV nsP2 protease inhibition, confirmatory qHTS | shares compounds with nsP2pro inh | Potency, µM (highest dose often 25.5 µM), for the others: top-dose activity change, negative = inhibition, hits mostly inhibitors | CHIKV nsP2 protease enzymatic activity, qHTS | AID 1964105 | 410 compounds, 43% hits; note: nearly all actives have a fitted effect of over 75% in size
HCV NS3 counter: HCV NS3/4A protease inhibition, counterscreen. Potency, µM (top dose mostly 50.9 µM), most hits filed as inhibitors. HCV NS3/4A protease biochemical counterscreen. shares compounds with nsP2pro inh. 410 compounds, 20% hits; note: nearly all actives have a fitted effect of over 55% in size
Numbers without * were called inactive; i = inactive; ? = inconclusive; [ ] = another dose, or the depositor's remark. The entries come from a sample that favours hits as a whole. Calls come from the whole dose curve. % is set by controls: 0 for no effect and ±100 for the full control effect; potency is the fitted concentration of half-maximal effect.

SMILES	nsP2pro inh	others
C=C1C(=O)OC2/C=C(\CO)CC/C=C(\C=O)C(O)C(OC(=O)C(C)CC)C12 (stereo unspecified)	-6%
CS(=O)(=O)CCNCc1ccc(-c2ccc3ncnc(Nc4ccc(OCc5cccc(F)c5)c(Cl)c4)c3c2)o1	75%
CC(C)c1cccc(C(C)C)c1NC(=O)Nc1ccc(Sc2ccc([N+](=O)[O-])cc2)cc1	-2%
O=C(Nc1cncc(-c2ccncc2)c1)c1cccs1	i
CNC(=O)[C@H]1C[C@]2(CCCCNC2=O)N(C(=O)c2cccc(C#N)c2)[C@H]1c1ccco1	-4%
Cc1ccc(CS(=O)(=O)c2ncc(Cl)c(C(=O)Nc3nc4ccc(F)cc4s3)n2)cc1	0%
CCOc1ccc(CCNC(=O)c2cc3ccccc3n2Cc2cccc(C)n2)cc1OCC	3%
CC(C)(C)OC(=O)N1CCC(C(=O)Nc2ccc([S+](=O)([O-])Nc3nccs3)cc2)CC1	1%
Cc1noc(C)c1S(=O)(=O)N1CCCC(Cc2nncn2C(C)C)C1 (stereo unspecified)	-5%
Cc1cc(CN(C)c2ccc(-c3nc(-c4ccccc4F)no3)cn2)on1	i
CC(C)C(=O)NCC1(N(C)C)CCCCC1	13%
CC(C)(C)NCC(O)COc1ccccc1C#N (stereo unspecified)	-2%
Cc1ccc(C)c(OCC(=O)N[C@H]2CCOC[C@H]2C2CCOCC2)c1C	4%
C/C=C/C=C/C=C/C(=O)OC1C=C2C(O)OC(=O)[C@]2(O)[C@@]2(C)CCCC(C)(C)[C@H]12 (stereo partly specified)	17%[10 µM]
Cc1cccc(-n2cnc3cc(C(=O)N4CCN(C)CC4)ccc32)c1	i
COc1cccc(-c2cccc(C(=O)N3CCN(C(=O)Cc4cccc(Cl)c4)CC3)c2)c1	i
O=C(c1cn(CC2CCCO2)nn1)N1CCN(c2cccc(C(F)(F)F)c2)CC1 (stereo unspecified)	-5%
Oc1ccc(NCc2ccccc2OCc2ccccc2Cl)cc1	0.85µM*	nsP2 cell sec=12µM*;CHIKV NSP2 FL=10µM*;Furin counterscr=-9%;nsP2 NS23 pep=16µM*;Papain cs=-11%;nsP2pro conf qHTS=8µM*;HCV NS3 counter=18µM*
O=C1CCCC2=C1C(c1[nH]ncc1Cl)N=C(Nc1nccs1)N2 (stereo unspecified)	-3%
Cc1ccc(S(=O)(=O)c2nc(S(=O)(=O)c3ccc(C)cc3)c(NC(C)C)s2)cc1	-13%

Source: PubChem BioAssay
